Screening results (PubChem BioAssay)
ERG-DNA inh: blocks human ERG Ets domain binding to DNA | hit rate 0.028% among 370,000 | Potency, µM (series often up to 76.9 µM), inactives show top-dose FP activity, negative = inhibition, usual class: inhibitors | AID 624246 | fluorescence polarization, His-ERG Ets domain / labelled DNA; active = well fitted inhibition curve with a large enough effect in the polarisation, with a control signal flat; inconclusive = small, poorly fitted or top-dose-only effect, or effect the other way, or a change in a side signal; inactive = no such curve, though single readings can be large or run the other way; the % refers to the polarisation;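 also: polarization taken with two DNA probes labelled with fluorescein and Texas red; % of control where 0% means no effect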
Target sequence (P11308 whole entry, looked up, the tested form may be a part): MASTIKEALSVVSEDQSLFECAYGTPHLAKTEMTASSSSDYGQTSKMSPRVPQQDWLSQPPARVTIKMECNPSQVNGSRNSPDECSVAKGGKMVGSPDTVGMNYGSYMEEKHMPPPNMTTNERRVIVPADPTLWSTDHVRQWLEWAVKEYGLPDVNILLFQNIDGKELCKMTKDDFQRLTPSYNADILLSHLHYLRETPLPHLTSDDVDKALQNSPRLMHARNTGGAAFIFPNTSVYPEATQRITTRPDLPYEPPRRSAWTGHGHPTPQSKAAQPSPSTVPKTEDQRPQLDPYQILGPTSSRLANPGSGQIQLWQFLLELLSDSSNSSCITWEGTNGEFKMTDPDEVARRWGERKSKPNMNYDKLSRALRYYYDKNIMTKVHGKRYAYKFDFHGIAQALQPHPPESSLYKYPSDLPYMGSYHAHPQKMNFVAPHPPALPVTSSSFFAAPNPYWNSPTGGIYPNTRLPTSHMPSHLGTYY
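His-tagged ERG Ets domain (1 uM in the protein solution; 300mM KCl, 50mM Tris-HCl, 1mM EDTA, 1mM DTT, pH 7.5) received compound, then a probe mix of 5 nM fluorescein-DNA and 100nM Texas-615-DNA. Fluorescence polarization was read for both dyes.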
Mito fusion act: blocks mitochondrial division or promotes mitochondrial fusion. S. cerevisiae fusion-defective mutant growth rescue, CellTiterGlo 48 h. hit rate 0.23% among 320,000. Potency, µM (highest dose often 46.1 µM), for inactives: at the highest dose growth rescue (activation), most hits filed as activators; also: % of control where 0% means no effect; nearly all actives have a fitted effect of over 45% in size
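Temperature-sensitive fusion-defective S. cerevisiae (e.g. fzo1-1, mgm1-5) were grown with compound in YPEG medium (3% ethanol, 3% glycerol) for 48 hours at 37C. Growth rescue was measured as viability by CellTiterGlo luminescence after 10 minutes at ambient.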
TDP-43 yeast inh: rescues yeast growth from TDP-43 toxicity | Potency, µM (top dose mostly 46.1 µM), for inactives: top-dose growth rescue (activation), most hits filed as activators | TDP-43 expressing yeast growth rescue, BacTiter-Glo, 24 h | hit rate 1.8% among 410,000; also: % of control where 0% means no effect; nearly all actives have a fitted effect of over 50% in size
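Cell-based yeast growth screen: TDP-43 expression induced in galactose, inoculum OD600=0.02 after raffinose pregrowth to mid-log. Read-out BacTiter-Glo luminescence at 24 hr, 30 deg C; inhibition of toxicity seen as signal increase.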
aSyn yeast inh: inhibitors of alpha-synuclein toxicity in yeast. Yeast expressing alpha-synuclein, growth rescue, BacTiter-Glo, 24 h. hit rate 0.14% among 370,000. AID 652106. Potency, µM (titrated, usually from 46.1 µM), inactives show top-dose growth rescue (activation), actives largely listed as activators; also: % of control where 0% means no effect; nearly all actives have a fitted effect of over 65% in size
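Readout is rescue of growth in alpha-synuclein-expressing yeast, so inhibitors of toxicity appear as activators. Growth after 24 hr at 30 deg C in galactose medium is quantified by luminescence.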
Abeta rescue: restores growth of yeast expressing A-beta42 peptide. hit rate 0.063% among 410,000. yeast expressing A-beta42, growth rescue, OD600, 48 h; response scale: 0% DMSO, 100% iron-clioquinol control. Potency, µM (series often up to 46.1 µM), actives largely listed as activators; also: nearly all actives have a fitted effect of over 55% in size
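Yeast growth medium received pinned compounds, then yeast cells expressing toxic A-beta were added; plates incubated at 30 C for 48 hr. Growth read as absorbance at 600 nm, normalized to DMSO and equimolar FeCl3 plus clioquinol controls.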
FUS yeast rescue: rescues growth of FUS-expressing yeast. Potency, µM (top dose mostly 76.6 µM), hits mostly activators. AID 1347120. hit rate 0.24% among 390,000. S. cerevisiae FUS-expressing, growth rescue, OD600, 24 h;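 also: plate controls were DMSO vehicle for no effect and reference control for full effect; nearly all actives have a fitted effect of over 55% in size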
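Read-out: OD at 600 nm after 24hr at 30C, reporting rescue of FUS-induced yeast toxicity. Cells at OD 0.005 in galactose (2%) minimal medium; compounds tested in a dilution series; CP55940 titration from 92uM final as control.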
Active calls of the source: *; i = inactive; ? = inconclusive; · = no result given; ! = a repeat was not active; [ ] = another dose, or the depositor's remark. Most compounds without a hit are left out; they make up all but 2.2% or so of the library. Unless noted, calls follow the shape of the dose curve; as a rule, active = well fitted curve in the direction sought with a large enough effect; inconclusive = small, poorly fitted or top-dose-only effect, or another doubt; inactive = no such curve, though single readings can be large; an effect the other way counts as inactive or inconclusive. Potency is read from the fitted curve at half-maximal effect.

SMILES	ERG-DNA inh	Mito fusion act	TDP-43 yeast inh	aSyn yeast inh	Abeta rescue	FUS yeast rescue
Cc1c(C(=S)Nc2ccccc2)cnn1-c1ccccc1	-4%	-13%	16µM*	6%	i	·
CS(=O)(=O)Nc1cccc(NC(=O)c2cccc3c(-c4ccc(F)c(F)c4)coc23)c1	·	·	10%	0%	i	20µM*
NC(=O)c1cccc(-c2ccnc3c2CC(C(=O)Nc2cccc(C(F)(F)F)c2)O3)c1 (configuration not stated)	·	·	5%	-3%	i	i
CCCCCCCCCCCCCCCC[n+]1cccc(C(=O)N(CC)CC)c1	17%	-34%	-18%	-10%	i	28µM*!
CCN(CC)c1ccc(/C=C/C2=C3C=CC=CC3NC=C2)cc1 (configuration not stated)	·	·	·	-2%	·	·
CCC(C(=O)OCC(=O)Nc1ccc(F)cc1)c1ccccc1 (configuration not stated)	·	1%	-17%	24%	i	·
CCCCCCCCNS(=O)(=O)CC1NCc2cc(OC)ccc21 (configuration not stated)	·	·	·	·	·	i
CC(=O)Nc1ccc(C=CC=Cc2cccc([N+](=O)[O-])c2)cc1	-5%	·	14µM*	-52%	i	·
COc1ccc2nc(-c3ccccc3)cc(C(=O)OCC(=O)N3CC(C)OC(C)C3)c2c1 (configuration not stated)	7%	28%	22µM*	3%	i	?
Cc1nc(C)c(-c2ccc(SCc3cccc(F)c3)nn2)s1	-11%	?	20µM*	-8%	i	i
COc1ccc(NC(=O)CSCc2cnn(-c3ccccc3)c2-n2cccc2)cc1	2%	·	16µM*	·	i	?
COc1ccccc1N1CCN(C(=O)Nc2cccc(C)c2)CC1	-14%	2%	?	22%	i[9.22 µM]	i
CCOC(=O)C1CCN(C2=NC(=O)/C(=C/c3ccc(Cl)cc3)S2)CC1	9%	-6%	20µM*	6%	i	i
CCOC(=O)CCCCCC(=O)Nc1ccc2c(c1)C(=O)N([C@@H](C)CO)C[C@H](C)[C@H](CN(C)C(=O)Nc1ccc(F)cc1)OCCCC[C@H](C)O2	·	·	27%	0%	i	22µM*
Cc1ccc2nc(NNC(=O)c3ccc(S(=O)(=O)N4CCc5ccccc5C4)cc3)sc2c1	11%	-1%	8.9µM*	?	i	?
Cc1ccc(NC(=O)CCS(=O)(=O)c2ccccc2)cc1C	·	·	·	·	·	i
CC(C)Oc1cccc(-c2n[nH]c(=S)n2N=Cc2ccc(OCc3ccccc3)cc2)c1	·	·	·	·	·	i
CCC(C(=O)OCC(=O)Nc1ccc(SC(F)F)cc1)c1ccccc1 (configuration not stated)	-3%	1%	10µM*	0%	?	i
O=C(OCc1nc2ccsc2c(=O)[nH]1)c1ccc(Cl)s1	1%	-14%	18µM*	1%	i	i
Cc1ccc(Cn2c(C)c3cnn(CC(=O)N4CCN(c5cc(C)ccc5C)CC4)c(=O)c3c2C)cc1	0%	·	16µM*	·	i	?
CC(=O)N1CCC(C(=O)N2c3ccccc3N=C(c3ccc4c(c3)OCO4)C2C(=O)NCc2ccccc2)CC1 (configuration not stated)	·	·	?	4%	i	?
COc1ccc2c(c1)c(=O)oc1cc(OCC(=O)NC3CCCCC3)ccc12	3%	-22%	16µM*	0%	?	i
O=C(O)c1cc2[nH]c3c(c2cc1Cl)CCCC3	-9%	-2%	·	20µM*	i	i
C[C@]12CC[C@@H]3c4ccc(O)cc4CC[C@H]3[C@@H]1CCC2=O	7%	5.8µM*!	4.5µM*	4%	i	i
CC(=O)C[n+]1cccc(Br)c1	·	·	·	3%	·	·
SMILES	ERG-DNA inh	Mito fusion act	TDP-43 yeast inh	aSyn yeast inh	Abeta rescue	FUS yeast rescue
Cc1ccc(Nc2ncc(C(=O)Nc3ccc(F)cc3F)c3ccccc23)cc1Cl	0%	·	8%	·	i	i
COc1ccc(C2Nc3ccccc3C(=O)N2c2ccc(F)cc2)cc1COc1ccc(NC(C)=O)cc1 (configuration not stated)	·	·	·	1%	·	·
CC(=O)n1c2c(c3ccccc31)OC(N)=C(C#N)C2c1ccc(C(C)C)cc1 (configuration not stated)	·	4%	1%	20µM*	i	i
CC(C)(C)NC(=O)C(c1cc2ccccc2o1)n1c(=O)c(-c2cc3ccccc3[nH]2)nc2ccccc21 (configuration not stated)	·	·	12%	8.9µM*	?	?
COc1ccccc1NC(=O)c1c(C)nn(-c2ccccc2)c1Cl	5%	-5%	25µM*	0%	i	i
CCc1ccc(NC(=O)c2noc(C(C)C)c2[N+](=O)[O-])cc1	-9%	-2%	11µM*	2%	i	i
Nc1ccc2c3c(cccc13)C(=O)N(c1ccccc1)C2=O	25µM*	2%	0%	-1%	i	i
O=[N+]([O-])c1ccc(-c2ccc(/C=N/Nc3nc(N4CCCC4)nc(N4CCCC4)n3)o2)cc1	11%	17%	11%	0%	i	i
O=C1CC(c2ccc3c(c2)OCCO3)Oc2ccc([N+](=O)[O-])cc21 (configuration not stated)	-11%	6%	7%	-12%	i	i
CC(Cc1cccs1)NC(=S)Nc1ccc(F)cc1 (configuration not stated)	6%	1%	-18%[0.397 µM]	0%	13µM*	i
CCCCc1c(-c2ccc(OC)cc2)ncn1CCc1ccccc1OC	·	·	32%	-4%	i	i
CCCCOc1ccc(C(=O)O)cc1	-2%	4%	?	-12%	i	i
O[C@H](COc1ccc(F)cc1)CN1CCC(C(O)(c2ccccc2)c2ccccc2)CC1	·	·	·	·	·	i
O=C(NNC(=O)c1ccccc1F)c1ccco1	-1%	1%	-11%	-2%	i	i
CC(C)CC(NS(=O)(=O)c1ccccc1)C(=O)O (configuration not stated)	-6%	-2%	0%	8%	i	i
CC1CCN(c2nc3ccc(C(=O)O)cc3s2)CC1	-3%	-21%	4µM*	-11%	i	·
COc1ccccc1C/C(N)=N/OC(=O)COc1ccccc1C	·	-8%	15%	-11%	i	i
COc1ccccc1C1CCN(C(=O)c2cccc([N+](=O)[O-])c2)CC1	-2%	6%	16µM*	1%	i	i
O=[N+]([O-])c1ccccc1/C=N/N1CCN(c2ccncc2S(=O)(=O)N2CCCCC2)CC1	4%	11µM*	?	26%	i	i
COc1ccc(-c2nc(C(=O)Nc3ccc(C(C)=O)cc3)nn2-c2cccc(Cl)c2)cc1	-1%	·	?	·	i	?
CN1/C(=C\C(=O)COC(=O)CN2C(=O)C3CC=CCC3C2=O)C(C)(C)c2ccccc21 (configuration not stated)	-4%	6%	15%	-14%	i	i
CC1CCN(C(=O)c2cccc(NC(=O)c3nsc4ccccc34)c2)CC1	-1%	·	?	·	i	?
Cc1noc(-c2ccccc2OCC(=O)Nc2ccccc2[N+](=O)[O-])n1	-1%	·	20µM*	·	i	i
CN1CC=C(c2ccc(C(F)(F)F)cc2)N(c2ccccc2)C1=O	·	·	·	·	·	i
